The source of these data is PubChem BioAssay (NCATS).

Several values for one entry are separate records, joined by “and”; a condition that tells them apart may be missing. Equal values may be shown once. Results filed as inconclusive are left out. A number with no mark means an inactive call. Activity calls are given as the source filed them. Calls come from the whole dose curve; as a rule, active = well fitted curve in the direction sought with a large enough effect; inconclusive = small, poorly fitted or top-dose-only effect, or another doubt; inactive = no such curve, though single readings can be large; an effect the other way counts as inactive or inconclusive.

The subject of assay [1] is CRL-7250. Nature of the assay: Cytotoxic Profiling of Annotated Libraries Using Quantitative High-Throughput Screening (AID 1296008). For max response: % is set by controls: 0 for no effect and ±100 for the full control effect. Note: nearly all actives have a fitted effect of over 60% in size. Conditions: Five cell lines viability, CellTiter-Glo ATP luminescence, 48-72 h; max response: active compounds read low. A digest of the protocol:
(§1)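 Cytotoxicity was measured as CellTiter-Glo ATP luminescence, read after 10 min at room temperature. Compound treatment of the cells lasted 48 or 72 hr at 37 degrees Celsius in a qHTS format.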
(ATP-based viability assays read luminescence as a measure of living cells.)

For assay [2], the system named is HEK293. The description is as above. Conditions: Five cell lines viability, CellTiter-Glo ATP luminescence, 48-72 h; max response: active compounds read low. A digest of the protocol: as §1
Assay [3] relates to NIH3T3. The assay is described as above. To be noted: Five cell lines viability, CellTiter-Glo ATP luminescence, 48-72 h; max response: active compounds read low. Summed up: as §1
In assay [4] the test system is HEK293T. The assay can be described thus: qHTS assay to identify novel small-molecules to repurpose for Merkel cell carcinoma treatment (AID 1296009). Note: nearly all actives have a fitted effect of over 60% in size. To be noted: MCC and control cell lines, CellTiter-Glo viability, 72 h; at 44.8 µM (top of the series) unless noted. Summed up:
(§2)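 72 hr, 37 degree celsius; NPC 8-pt / MIPE 11-pt dose response; compound pinned in DMSO; CellTiter-Glo, 10 min RT, luminescence; normalized to no-cell and DMSO controls.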
On the technique in general: qHTS replaces the single test concentration by a dilution series.

Assay [5] relates to MCC-13. The description is as above. Conditions: MCC and control cell lines, CellTiter-Glo viability, 72 h; series mostly up to 46 µM. Summed up:
as §2

Assay [6] deals with MCC-26. Described as above. To be noted: MCC and control cell lines, CellTiter-Glo viability, 72 h; series mostly up to 46 µM. Summed up:
as §2

The test system of assay [7] is MKL-1. Described as above. Conditions: MCC and control cell lines, CellTiter-Glo viability, 72 h; series mostly up to 46 µM. A digest of the protocol: as §2
For assay [8], the system named is MKL-2. Described as above. To be noted: MCC and control cell lines, CellTiter-Glo viability, 72 h; series mostly up to 46 µM. A digest of the protocol: as §2
Assay [9] relates to UISO. The assay is described as above. Conditions: MCC and control cell lines, CellTiter-Glo viability, 72 h; series mostly up to 46 µM. A digest of the protocol:
as §2

Assay [10] relates to WaGa. Described as above. Conditions: MCC and control cell lines, CellTiter-Glo viability, 72 h; series mostly up to 46 µM. A digest of the protocol:
as §2

The subject of assay [11] is C33A. Nature of the assay: Primary qHTS to identify gynecologic anti-cancer compounds using libraries of approved drugs and bioactive compounds (AID 1345084). Note: nearly all actives have a fitted effect of over 55% in size. To be noted: Gynecologic cancer cell panel viability, ATPlite luminescence, 48 h; series mostly up to 57.5 µM. Summed up: (§3)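 Five-concentration response, 48 h; readout is ATP-driven luciferase luminescence.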
The subject of assay [12] is CASKI. The assay is described as above. To be noted: Gynecologic cancer cell panel viability, ATPlite luminescence, 48 h; series mostly up to 57.5 µM. A digest of the protocol: as §3
Assay [13] has as its system Es-2. The assay is described as above. Conditions: Gynecologic cancer cell panel viability, ATPlite luminescence, 48 h; series mostly up to 57.5 µM. Summed up:
as §3

Assay [14] deals with HeLa. Described as above. To be noted: Gynecologic cancer cell panel viability, ATPlite luminescence, 48 h; series mostly up to 57.5 µM. A digest of the protocol:
as §3

Assay [15] deals with W2. Nature of the assay: qHTS profiling for inhibitors of Plasmodium falciparum proliferation (AID 504749). Note: nearly all actives have a fitted effect of over 60% in size. To be noted: P. falciparum in erythrocytes, SYBR Green DNA, 72 h; series mostly up to 28.7 µM. A digest of the protocol: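 Infected RBCs, 0.3% parasitemia/2.5% Hct final; cpd 72 h, 37 C, 5% CO2; lysis buffer with saponin/triton/SYBR Green I, o/n RT dark; FI 485/535; norm. to artemisinin (0.29 uM) and DMSO.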

In assay [16] the test system is HaCat. The assay can be described thus: Cytotoxic Profiling of Annotated Libraries Using Quantitative High-Throughput Screening (AID 1296008). For max response: % is set by controls: 0 for no effect and ±100 for the full control effect. Note: nearly all actives have a fitted effect of over 60% in size. To be noted: Five cell lines viability, CellTiter-Glo ATP luminescence, 48-72 h; max response: active compounds read low. A digest of the protocol:
as §1

Assay [17] concerns KB-3-1. Described as above. To be noted: Five cell lines viability, CellTiter-Glo ATP luminescence, 48-72 h; max response: active compounds read low. Summed up:
as §1

In assay [18] the test system is NIH3T3. The assay can be described thus: qHTS assay to identify novel small-molecules to repurpose for Merkel cell carcinoma treatment (AID 1296009). Note: nearly all actives have a fitted effect of over 60% in size. Conditions: MCC and control cell lines, CellTiter-Glo viability, 72 h; at 44.8 µM (top of the series). Summed up:
as §2

The test system of assay [19] is CAOV3. The assay can be described thus: Primary qHTS to identify gynecologic anti-cancer compounds using libraries of approved drugs and bioactive compounds (AID 1345084). Note: nearly all actives have a fitted effect of over 55% in size. To be noted: Gynecologic cancer cell panel viability, ATPlite luminescence, 48 h; series mostly up to 57.5 µM. A digest of the protocol: as §3
Assay [20] relates to HACAT. Nature of the assay: qHTS assay to identify novel small-molecules to repurpose for Merkel cell carcinoma treatment (AID 1296009). Note: nearly all actives have a fitted effect of over 60% in size. Conditions: MCC and control cell lines, CellTiter-Glo viability, 72 h; at 44.8 µM (top of the series) unless noted. A digest of the protocol: as §2
Potency is the fitted concentration of half-maximal effect.

For `CCN(CC)CCOC(=O)C1(c2ccccc2)CCCC1`, the results for the max response in assay [1] and in assay [3] were -4.97% and 2.7%, respectively. The result in assay [2] and in assay [4] was inactive. Besides, the Potency entry in assay [5], in assay [6], in [7], in assay [8], in [9] and in assay [10] was “inactive” in each case. The Potency entry in [11], in [12], in [13] and in assay [14] was “inactive” throughout.
With `CN(C)CCN1C(=O)c2ccccc2N(C)c2ccccc21`, the Potency in assay [15] was 2.13 µM (active). In addition, the max response in [1] was -7.77%; in assay [2], -1.88%; in [3], -0.0642%. The Potency entry in [5], in [6], in assay [7], in assay [8], in assay [9] and in [10] was “inactive” throughout. For the same molecule, the Potency entry in assay [11], in assay [12], in assay [13] and in [14] was “inactive” in each case.
Turning to `CC(C)CCCC(C)N` (configuration not stated), the Potency result in assay [15], in assay [5], in assay [6], in assay [7], in [8] and in [9] was “inactive” throughout. Further, the Potency entry in assay [10], in assay [11], in assay [19], in assay [12], in assay [13] and in assay [14] was “inactive” throughout. Besides, the Potency in assay [1] is 33.5 µM (active). The max response in [16] is -0.769%; in assay [17], 22%. Also, the result in [3] and in assay [18] was inactive.
As to `C[C@@]12C(=O)OC(=O)[C@]1(C)C1CCC2O1`, the Potency in [1] was 2.99 µM (active); in assay [2], 7.5 µM (active); in assay [3], 9.44 µM (active); in assay [5] it was 3.76 µM (active); in assay [6], 4.22 µM (active); in assay [7], 3.76 µM (active). The Potency in assay [9] was 2.66 µM (active); in assay [19] it was 0.631 µM (active); in [12] it was 6.31 µM (active); in assay [13], 10 µM (active); in [14], 3.55 µM (active).
For `CC(C)NCC(O)c1ccc2ccccc2c1` (configuration not stated), the Potency in assay [15] is 1.9 µM (active). The max response is 3.16% in assay [1] and -2.59% in assay [17]. Besides, the molecule was classed as inactive in assay [16], in assay [3], in [20] and in assay [18]. Also, the Potency result in [5], in assay [6], in assay [7], in assay [8], in assay [9] and in [10] was “inactive” each time. Besides, the Potency entry in assay [11], in assay [12], in [13] and in assay [14] was “inactive” in each case.
Turning to `C[C@@H](O)[C@H]1C(=O)N2C(C(=O)O)=C(S[C@@H]3CN[C@H](CNS(N)(=O)=O)C3)[C@H](C)[C@H]12`, the Potency result in [15], in assay [5], in assay [6], in [7], in assay [8] and in [9] was “inactive” throughout. The Potency result in assay [10], in assay [11], in [19], in assay [12], in [13] and in assay [14] was “inactive” each time. The max response in [1] was -1.21%; in assay [17], 7.85%; in assay [3] it was 3.07%. Moreover, the result in [16] and in assay [20] was inactive.
`C[C@H]1[C@H]2CC[C@H]3[C@@H]4CC=C5C[C@@H](N(C)C)CC[C@]5(C)[C@H]4CC[C@]23CN1C`: the max response in assay [1] was -17.6%; in assay [17], 3.38%; in [3], 0.439%. The outcome in assay [16] and in assay [20] was inactive. The Potency result in assay [5], in assay [8], in assay [9], in assay [10], in [11] and in [12] was “inactive” throughout. Besides, the Potency result in assay [13] and in assay [14] was “inactive” in each case.
For `CCc1cc(Cl)c(OC)c(C(=O)NC[C@@H]2CCCN2CC)c1O`, the max response was 3.41% in [1] and 4.04% in assay [3]. Also, the call in assay [16] and in [20] was inactive. For the same molecule, the Potency entry in assay [5], in [6], in assay [7], in assay [8], in assay [9] and in [10] was “inactive” throughout. The Potency entry in assay [11], in [19], in assay [12], in assay [13] and in assay [14] was “inactive” in each case.
For `O=C(CN1CCN(Cc2ccc3c(c2)OCO3)CC1)N1c2ccccc2Sc2ccccc21`, the Potency in [15] was 6.01 µM (active). Also, in assay [1], the max response is -6.96%. The call in [16], in [3], in assay [20] and in assay [18] was inactive. The Potency entry in assay [5], in assay [6], in assay [7], in assay [8], in assay [9] and in assay [10] was “inactive” in each case. Besides, the Potency entry in assay [11], in assay [19], in assay [12], in [13] and in assay [14] was “inactive” each time.
`CCN1/C(=C/C=C/c2sc3ccccc3[n+]2CC)Sc2ccccc21`: the Potency was 0.0953 µM (active) in assay [15]; 0.13 µM (active) in assay [1]; 2.91 µM (active) in assay [16]; 7.31 µM (active) in assay [17]; 1.84 µM (active) in [3]; 3.26 µM (active) in assay [5]. The Potency in assay [6] was 5.8 µM (active); in assay [7] it was 0.366 µM (active); in [8] it was 0.058 µM (active); in assay [9], 0.366 µM (active); in [10], 0.82 µM (active); in assay [11], 2.51 µM (active). Moreover, the Potency in assay [13] is 2.51 µM (active); in assay [14], 0.891 µM (active).
With `O=C(CCCN1CC=C(n2c(=O)[nH]c3ccccc32)CC1)c1ccc(F)cc1`, the max response was -30.7% in assay [1]; -9.03% and -18.9% in [16]; -10.6% in assay [3]. Moreover, the Potency result in [6], in assay [7], in assay [8], in [11], in [12] and in [13] was “inactive” each time. Further, in assay [14], the Potency entry is “inactive”. Also, in assay [9], the Potency is 26.6 µM (active).
In the case of `CCCCNc1ccc(C(=O)OCCOCCOCCOCCOCCOCCOCCOCCOCCOC)cc1`, the Potency entry in [15], in assay [5], in assay [6], in assay [7], in assay [8] and in assay [11] was “inactive” throughout. Further, the Potency result in [19], in assay [12] and in assay [14] was “inactive” each time. Also, the max response in assay [1] is -14.1%; in [16], 0.553%; in assay [17], -13.9%; in assay [3], -8.1%.
Take `N#C/C(=C1\SCC(c2ccccc2Cl)S1)n1ccnc1` (configuration not stated): the max response was -7.28% in [2], 0.837% in assay [17] and -9.88% in assay [3]. Besides, the call in [16] and in assay [20] was inactive. Besides, the Potency entry in assay [5], in assay [6], in assay [7], in assay [8], in [9] and in assay [10] was “inactive” each time. For the same molecule, the Potency result in assay [11], in assay [19], in assay [12] and in [13] was “inactive” each time.
`CCCCOC(=O)CC(CC(=O)OCCCC)(OC(C)=O)C(=O)OCCCC`: the values for the max response in assay [1] and in assay [3] were -18.3% and -2.35%, respectively. For the same molecule, the call in [16] and in [20] was inactive. Also, the Potency result in assay [5], in [6], in assay [7], in assay [8], in assay [9] and in assay [10] was “inactive” in each case. The Potency entry in assay [11], in assay [12], in [13] and in assay [14] was “inactive” each time.
